Compounds without any hit were thinned out: in the full panel of roughly 83,000, 20% have a hit.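 Method: cells in 96-well plates; compound added at one concentration; 48 h incubation; percent growth measured; values under 10 scored active.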 A number with no mark means an inactive call. Calls of active or inactive are those of the source.
Tested on: UO-31 renal
Assay: NCI-60 one-dose screen, 48 h (100 = growth as untreated, 0 = no growth, -100 = all killed)
Settings: 10 µM unless noted

**Q.** Which growth does the source give for `C=C(C)[C@@H]1CC[C@]2(C(N)=O)CC[C@]3(C)[C@H](CC[C@@H]4[C@@]5(C)CC[C@H](O)C(C)(C)[C@@H]5CC[C@]43C)[C@@H]12` here?
**A.** -100% [100 µM] (active)

**Q.** Which growth does the source give for `CCN1CCN(CC(=O)Nc2nc3ccc(NCc4ccc(Cl)cc4)cc3s2)CC1` here?
**A.** 59.6%

**Q.** With `COc1cc(C)cc2oc3oc(=O)c(C(=O)c4cc5cc(Br)ccc5o4)cc3c(=O)c12` as the molecule, how does the growth read?
**A.** 72.7%

**Q.** For `O=S(=O)(NCCCNc1nccc(-c2c(-c3cccc(F)c3)nc3occn23)n1)c1cccc2ccccc12`, which growth is on record?
**A.** 17.6%

**Q.** For `CC1(C)[C@@H](NOCCCN)CC[C@]2(C)[C@H]3C(=O)C=C4[C@@H]5C[C@](C)(C(=O)O)CC[C@]5(C)CC[C@@]4(C)[C@]3(C)CC[C@@H]12`, which growth is on record?
**A.** -100% [100 µM] (active)

**Q.** With `O=c1[nH]c(CN2CCN(c3cccc(Cl)c3)CC2)nc2cc(Cl)ccc12` as the molecule, how does the growth read?
**A.** 9.86% (active)

**Q.** For `COc1cc2c(O)n(CCCN3CCOCC3)c3c4cnc5cccc(c(=O)c3c2cc1OC)c54`, which growth is on record?
**A.** 30.2%

**Q.** Which growth does the source give for `CCOC(=O)c1sc2nc(-c3cc(OC)c(OC)c(OC)c3)nc(N3CCOCC3)c2c1C` here?
**A.** 22.4%

**Q.** With `Cc1cc(C)c(S(=O)(=O)/N=c2/n(-c3ccccc3)nc3n2CCN3C2=NCCN2)c(C)c1` as the molecule, how does the growth read?
**A.** 61.2%

**Q.** With `Cc1ccc(S(=O)(=O)N/N=C2\CC3CCC2(C)C3(C)C)cc1` (centres undefined) as the molecule, how does the growth read?
**A.** 86.4%

**Q.** How did the growth turn out when `N#C/C(C(=O)c1ccccc1)=C1/C(=O)Nc2ccccc21` was run?
**A.** 73.4%

**Q.** Which growth does the source give for `CCc1ccc(C2=C/C(=C/c3ccccc3)C(=O)N2CCc2ccc(S(N)(=O)=O)cc2)cc1` here?
**A.** 68.4%

**Q.** For `CC(C)C1=NOC(=O)C1=Cc1cn(-c2ccco2)nc1-c1ccccc1`, which growth is on record?
**A.** 71.5%

**Q.** With `COc1cc(Cl)cc(-c2nn(C(=O)NS(=O)(=O)c3ccccc3)cc2-c2ccncc2)c1` as the molecule, how does the growth read?
**A.** 70.6%

**Q.** `C=C(C)[C@@H]1CC[C@]2(COCCC#N)CC[C@]3(C)[C@H](CC[C@@H]4[C@@](C)(CCCNCCC#N)[C@H](C(=C)C)CC[C@]43C)[C@@H]12` was tested. Which growth did it give?
**A.** 15.3% [100 µM]

**Q.** With `COc1ccc(N(c2nc(-c3ccc([N+](=O)[O-])cc3)cs2)C(C)C)cc1` as the molecule, how does the growth read?
**A.** 69.3%

**Q.** With `NS(=O)(=O)c1ccc(CCN2C(=O)/C(=C\c3ccccc3)C=C2c2ccc(Cl)cc2)cc1` as the molecule, how does the growth read?
**A.** 65.8%

**Q.** Which growth does the source give for `O=C1C(Cl)=C(Nc2ccc3cn[nH]c3c2)C(=O)c2ccccc21` here?
**A.** -97.7% (active)

**Q.** For `CC(C)c1ccc(C(=O)Nc2sc3c(c2C#N)CCC(=O)C3)cc1`, which growth is on record?
**A.** -97% (active)

**Q.** For `Cc1ccc2c(c1)/C(=N\N=C/c1cn(C(C)C)c3ccccc13)C(=O)N2`, which growth is on record?
**A.** 57.8%

**Q.** `O=C(C[n+]1ccn(CC(OCc2ccc(Cl)cc2Cl)c2ccc(Cl)cc2Cl)c1)c1ccc(F)cc1` (centres undefined) was tested. Which growth did it give?
**A.** 84.1%

**Q.** With `CCOc1cccc2c(NC(C)CCCN(CC)CC)c(C)cnc12` (centres undefined) as the molecule, how does the growth read?
**A.** 73.3%

**Q.** With `O=C(Nc1cccc2ccccc12)c1cc2ccccc2cc1O` as the molecule, how does the growth read?
**A.** -19.2% (active)

**Q.** With `Cc1cc(C)nc(SCC(=O)Nc2cccc(N=Cc3ccccc3O)c2)n1` as the molecule, how does the growth read?
**A.** 76.7%

**Q.** With `CSc1nc2c(c(=O)n1C)C1(C(=O)N(Cc3ccccc3)c3ccccc31)c1c(nc(SC)n(C)c1=O)N2` as the molecule, how does the growth read?
**A.** 73.9%

**Q.** Which growth does the source give for `O=C1COCCN1c1ccc(NCc2cn(Cc3ccc(F)cc3)c3ccccc23)cc1` here?
**A.** 40.6%

**Q.** For `CCN(CCO)CCC(=O)c1ccc([N+](=O)[O-])cc1`, which growth is on record?
**A.** 75%

**Q.** `O=C(Nc1cccc(C2=NCCN2)c1)c1cccc(C(=O)Nc2cccc(C3=NCCN3)c2)c1` was tested. Which growth did it give?
**A.** 84.5%

**Q.** Which growth does the source give for `CC(C)[C@H]1CCC2=C3CC[C@]45OC(=O)[C@@]6(CCC(C)(C)C[C@H]64)CC[C@@]5(C)[C@]3(C)CC[C@@]21C` here?
**A.** 67.9% [100 µM]

**Q.** `COc1ccc(/C=C2\N=C(Nc3ccccc3)N(NC(=O)c3ccccn3)C2=O)cc1` was tested. Which growth did it give?
**A.** 72.3%

**Q.** How did the growth turn out when `Nc1nnc(CSc2nnc3n(Cc4ccccc4)c(=O)c4c5c(sc4n23)CCCC5)s1` was run?
**A.** 84.6%

**Q.** How did the growth turn out when `O=C(NCCCNC(=O)OCc1ccc2c(Br)cc(Br)c(O)c2n1)OCc1ccc2c(Br)cc(Br)c(O)c2n1` was run?
**A.** -100% (active)

**Q.** For `CCn1cc(-c2[nH]c(=S)ncc2-c2ccc(Cl)cc2)c(-c2ccc(Br)cc2)n1`, which growth is on record?
**A.** 89.4%

**Q.** Which growth does the source give for `Cc1cccc(C[C@H](NC(=O)Nc2ccc(Cl)cc2F)C(=O)N[C@@H]2C(=O)N3C[C@H](O)C[C@H]3C(=O)N3CCCC[C@H]3C(=O)N[C@@H](C)C(=O)N3C[C@H](C)C[C@H]3C(=O)O[C@H]2C)c1` here?
**A.** 10.3%
